# From PubChem BioAssay (EPA / NIEHS)
# The source made the active and inactive calls. How the source made its calls: active means hit-call score of the fitted dose curve at least 0.9, where 1 is the maximum; inactive means score below 0.9.
# Read-out: Interleukin-8 (IL8), CXCL8 (gene 3576)
# Assay: BSK_hDFCGF_IL8: BioMAP Diversity Plus: hDFCGF Assay for Interleukin-8 (IL8) Biomarker Activity (AID 2283058)
# Details: primary human foreskin fibroblasts; actives raise or lower the signal
# In short: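 hDFCGF human dermal fibroblasts; 24 h chemical exposure; IL-8 by ELISA; bidirectional curve fit vs DMSO baseline; gain or loss of signal scored.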
SMILES,outcome,AC50
CC1(C)CCC(=Cc2ccc(Cl)cc2)C1(O)Cn1cncn1 (stereo unspecified),inactive,
CC1(C)C(C(=O)OC(C#N)c2cccc(Oc3ccccc3)c2)C1(C)C (stereo unspecified),inactive,
CCOP(=O)(OCC)Oc1nc(Cl)c(Cl)cc1Cl,inactive,
CCSC(=O)N1CCCCCC1,inactive,
CCCN(CC)CC1COC2(CCC(C(C)(C)C)CC2)O1 (stereo unspecified),inactive,
COCC(=O)N(c1c(C)cccc1C)C(C)C(=O)OC (stereo unspecified),inactive,
Clc1cccc(C(Cl)(Cl)Cl)n1,inactive,
CC1(C)C(C=C(Cl)Cl)C1C(=O)OC(C#N)c1cccc(Oc2ccccc2)c1 (stereo unspecified),inactive,
Nc1c(Cl)c(Cl)nc(C(=O)O)c1Cl,inactive,
CC(C)(C)C(=O)C(Oc1ccc(Cl)cc1)n1cncn1 (stereo unspecified),inactive,
CCOc1nc(F)cc2nc(S(=O)(=O)Nc3c(Cl)cccc3Cl)nn12,inactive,
C=C(C)CN(CC)c1c([N+](=O)[O-])cc(C(F)(F)F)cc1[N+](=O)[O-],inactive,
N#Cc1c[nH]cc1-c1cccc2c1OC(F)(F)O2,inactive,
CS(=O)(=O)c1ccc(C(=O)C2C(=O)CCCC2=O)c([N+](=O)[O-])c1,inactive,
COC(=O)c1c(C(F)F)nc(C(F)(F)F)c(C2=NCCS2)c1CC(C)C,inactive,
CCNP(=S)(OC)O/C(C)=C/C(=O)OC(C)C (stereo unspecified),inactive,
CC(C)Oc1cccc(NC(=O)c2ccccc2C(F)(F)F)c1,inactive,
CS(=O)(=O)c1cc(C(F)(F)F)ccc1C(=O)c1cnoc1C1CC1,inactive,

SMILES,outcome,AC50
CCC(C)n1c(=O)[nH]c(C)c(Br)c1=O (stereo unspecified),inactive,
CCOC(=O)C(C)OC(=O)c1cc(Oc2ccc(C(F)(F)F)cc2Cl)ccc1[N+](=O)[O-] (stereo unspecified),inactive,
COc1cc(Cl)c(OC)cc1Cl,inactive,
Cc1nc(N(C)C)nc(OC(=O)N(C)C)c1C,inactive,
CCCCOCN(C(=O)CCl)c1c(CC)cccc1CC,,31.4 µM (active)
COc1cc(OC)nc(NC(=O)NS(=O)(=O)c2ncccc2OCC(F)(F)F)n1,inactive,
CC(C)=CC1C(C(=O)OCc2coc(Cc3ccccc3)c2)C1(C)C (stereo unspecified),inactive,
Nc1c(Cl)c(F)nc(OCC(=O)O)c1Cl,inactive,
CC(C)N1C(=O)N(c2ccccc2)CSC1=NC(C)(C)C,inactive,
O=C1C2CC=CCC2C(=O)N1SC(Cl)(Cl)Cl (stereo unspecified),,12.1 µM (active)
N#Cc1c(Cl)cccc1Cl,inactive,
CNC(=O)N(C)c1nnc(C(C)(C)C)s1,inactive,
CCOc1nc(C(Cl)(Cl)Cl)ns1,inactive,
Cc1ccc(N=CN(C)C=Nc2ccc(C)cc2C)c(C)c1,,36.1 µM (active)
OC(c1ccc(Cl)cc1)(c1ccc(Cl)cc1)C(Cl)(Cl)Cl,,11 µM (active)
COP(=S)(OC)SCn1nnc2ccccc2c1=O,inactive,
COc1ccc(-c2ccccc2)cc1NNC(=O)OC(C)C,inactive,
Cc1cnc(C2=NC(C)(C(C)C)C(=O)N2)c(C(=O)O)c1 (stereo unspecified),inactive,
